Data: PubChem BioAssay (EPA / NIEHS)
“And” between values parts separate entries of the source, which are not always exact repeats. Equal entries are not always repeated. Records with an inconclusive call do not appear. Some structures have more than one record in an assay (separate samples or runs), and their calls can disagree. The source made the active and inactive calls. How the source made its calls, unless noted: active means hit-call score of the fitted dose curve at least 0.9, where 1 is the maximum; inactive means score below 0.9.

Assays:
[1] = biological target: Oxysterols receptor LXR-alpha (Homo sapiens) (UniProt Q13133); assay: ATG_LXRa_TRANS: Attagene TRANS-FACTORIAL HepG2 Assay for human Liver X Receptor alpha (LXRa) (AID 2282980; active means hit-call score of the fitted dose curve at least 0.9, where 1 is the maximum); details: HepG2 Attagene TRANS reporter, LXRa transactivation
Oxysterols receptor LXR-alpha (Homo sapiens), sequence (Q13133 whole entry, looked up, the tested form may be a part): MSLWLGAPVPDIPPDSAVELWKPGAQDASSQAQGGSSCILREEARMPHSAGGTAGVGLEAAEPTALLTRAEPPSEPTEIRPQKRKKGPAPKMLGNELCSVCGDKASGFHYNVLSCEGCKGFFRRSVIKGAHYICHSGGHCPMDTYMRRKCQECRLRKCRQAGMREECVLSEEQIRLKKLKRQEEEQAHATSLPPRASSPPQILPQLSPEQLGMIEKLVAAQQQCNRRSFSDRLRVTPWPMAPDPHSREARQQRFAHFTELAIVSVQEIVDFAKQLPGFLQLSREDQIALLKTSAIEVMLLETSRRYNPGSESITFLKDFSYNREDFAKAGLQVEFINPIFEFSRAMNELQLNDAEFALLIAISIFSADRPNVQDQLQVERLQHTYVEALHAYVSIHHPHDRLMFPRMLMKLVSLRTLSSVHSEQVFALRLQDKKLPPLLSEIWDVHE
Outline: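 Chemical-induced reporter mRNA measured by RT-PCR with fluorescent labelling and capillary electrophoresis after 24 h dosing of transiently transfected HepG2 cells expressing exogenous NR-Gal4 chimeras; increases scored against DMSO baseline.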

[2] = ATG_M_32_TRANS: Attagene TRANS-FACTORIAL HepG2 Assay for M32 Transcription Factor (Internal Marker) (AID 2282984; active means hit-call score of the fitted dose curve at least 0.9, where 1 is the maximum); details: HepG2 Attagene TRANS M32 internal marker reporter
Outline: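 After 24 h dosing of transfected HepG2 cells, total RNA was reverse-transcribed, reporter sequences PCR-amplified, 6-FAM labelled by primer extension and HpaI-digested before capillary electrophoresis. Signal increase over DMSO was fitted.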

[3] = biological target: Nuclear receptor subfamily 4 group A member 2 (Homo sapiens) (UniProt P43354); assay: ATG_NURR1_TRANS: Attagene TRANS-FACTORIAL HepG2 Assay for human Nuclear Receptor Related Protein 1 (NURR1) (AID 2282985; active means hit-call score of the fitted dose curve at least 0.9, where 1 is the maximum); details: HepG2 Attagene TRANS reporter, mRNA readout
Nuclear receptor subfamily 4 group A member 2 (Homo sapiens), sequence (P43354 whole entry, looked up, the tested form may be a part): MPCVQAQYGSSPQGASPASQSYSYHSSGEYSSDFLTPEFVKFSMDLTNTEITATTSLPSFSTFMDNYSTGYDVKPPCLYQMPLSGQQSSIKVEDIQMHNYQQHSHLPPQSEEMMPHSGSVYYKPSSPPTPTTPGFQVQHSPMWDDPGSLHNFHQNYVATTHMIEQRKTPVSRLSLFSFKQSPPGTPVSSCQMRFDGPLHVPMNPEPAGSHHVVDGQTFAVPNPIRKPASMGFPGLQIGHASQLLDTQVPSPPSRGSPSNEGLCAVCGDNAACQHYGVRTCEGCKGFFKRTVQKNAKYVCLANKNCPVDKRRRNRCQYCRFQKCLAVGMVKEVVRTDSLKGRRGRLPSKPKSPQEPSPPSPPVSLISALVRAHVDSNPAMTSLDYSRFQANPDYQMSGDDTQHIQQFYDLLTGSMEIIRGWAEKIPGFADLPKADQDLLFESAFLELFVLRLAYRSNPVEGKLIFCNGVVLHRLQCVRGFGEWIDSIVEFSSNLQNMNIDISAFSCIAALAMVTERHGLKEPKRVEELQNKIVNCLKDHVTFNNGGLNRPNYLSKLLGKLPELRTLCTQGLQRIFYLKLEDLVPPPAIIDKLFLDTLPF
Outline: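 Chimeric NR-Gal4 fusion activity measured in HepG2 after 24 h treatment. Reporter transcripts detected by RT-PCR and capillary electrophoresis fluorescence; positive-direction curve fitting against DMSO.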

[4] = biological target: Transcriptional activator Myb (Homo sapiens) (UniProt P10242); assay: ATG_Myb_CIS: Attagene CIS-FACTORIAL HepG2 Assay for human Myeloblastosis (Myb) Proto-Oncogene Transcription Factor (AID 2282986); details: HepG2 Attagene CIS-FACTORIAL Myb reporter transcription; actives raise or lower the signal
Transcriptional activator Myb (Homo sapiens), sequence (P10242 whole entry, looked up): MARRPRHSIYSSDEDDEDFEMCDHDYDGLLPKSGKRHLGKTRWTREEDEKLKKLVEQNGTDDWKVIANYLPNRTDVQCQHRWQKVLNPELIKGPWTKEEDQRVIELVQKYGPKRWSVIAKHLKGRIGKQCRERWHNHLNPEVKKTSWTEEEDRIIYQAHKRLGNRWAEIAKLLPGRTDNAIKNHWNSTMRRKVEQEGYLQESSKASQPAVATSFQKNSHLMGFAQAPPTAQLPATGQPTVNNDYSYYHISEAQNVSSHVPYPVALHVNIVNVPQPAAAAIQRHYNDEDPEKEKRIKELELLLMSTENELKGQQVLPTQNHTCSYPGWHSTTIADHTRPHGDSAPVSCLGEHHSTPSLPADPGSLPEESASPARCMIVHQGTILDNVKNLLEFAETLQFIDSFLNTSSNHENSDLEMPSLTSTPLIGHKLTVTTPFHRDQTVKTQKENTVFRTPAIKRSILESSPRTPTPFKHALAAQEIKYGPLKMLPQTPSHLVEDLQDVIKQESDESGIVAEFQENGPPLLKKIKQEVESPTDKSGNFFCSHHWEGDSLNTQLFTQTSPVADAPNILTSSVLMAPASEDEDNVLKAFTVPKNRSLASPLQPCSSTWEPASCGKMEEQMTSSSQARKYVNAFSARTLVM
Outline: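 Fluorescence signals from capillary electrophoresis of RT-PCR-amplified reporter cDNA give the read-out. Cells: HepG2 transfected with multiple cis-regulated reporter units. Exposure lasts 24 hours; DMSO defines baseline for gain or loss of signal.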

[5] = biological target: Nuclear respiratory factor 1 (Homo sapiens) (UniProt Q16656); assay: ATG_NRF1_CIS: Attagene CIS-FACTORIAL HepG2 Assay for human Nuclear Respiratory Factor 1 (NRF1) Orphan Gene (AID 2282987); details: HepG2 NRF1 cis-element reporter, Attagene multiplex; actives raise or lower the signal
Nuclear respiratory factor 1 (Homo sapiens), sequence (Q16656 whole entry, looked up): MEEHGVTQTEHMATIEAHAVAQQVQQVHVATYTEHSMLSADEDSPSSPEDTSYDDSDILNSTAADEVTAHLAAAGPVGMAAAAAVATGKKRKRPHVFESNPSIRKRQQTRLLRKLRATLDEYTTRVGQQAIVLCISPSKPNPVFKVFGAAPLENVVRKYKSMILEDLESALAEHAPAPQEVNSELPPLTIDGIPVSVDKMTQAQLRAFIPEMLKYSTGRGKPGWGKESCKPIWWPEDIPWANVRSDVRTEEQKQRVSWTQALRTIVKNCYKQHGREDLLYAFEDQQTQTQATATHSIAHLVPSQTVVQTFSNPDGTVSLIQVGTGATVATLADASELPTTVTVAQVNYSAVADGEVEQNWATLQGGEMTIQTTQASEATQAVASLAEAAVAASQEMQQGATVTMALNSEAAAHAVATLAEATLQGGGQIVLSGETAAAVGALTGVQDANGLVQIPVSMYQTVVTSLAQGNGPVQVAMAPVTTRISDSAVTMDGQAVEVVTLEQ
Outline: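 Transcriptional reporter readout, one component of a 52-endpoint multiplexed HepG2 panel. Exposure 24 h; mRNA detected via RT-PCR and fluorescent capillary electrophoresis; fitting in both directions against DMSO.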

[6] = ATG_NFI_CIS: Attagene CIS-FACTORIAL HepG2 Assay for human Nuclear Factor I (NFI) (AID 2282989); details: HepG2 cis-regulatory reporter, NFI response element transcription; actives raise or lower the signal
Outline: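 Endogenous TF activity in HepG2 cells transiently transfected with cis-element-driven multiplexed reporter units, read 24 h after dosing. Reporter mRNA quantified by RT-PCR, 6-FAM labelling, HpaI digestion and capillary electrophoresis; bidirectional fit versus DMSO.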

[7] = biological target: Myc proto-oncogene protein (Homo sapiens) (UniProt P01106); assay: ATG_Myc_CIS: Attagene CIS-FACTORIAL HepG2 Assay for human Myelocytomatosis (Myc) Proto-Oncogene Transcription Factor (AID 2282990); details: HepG2, Attagene cis-reporter transcription factor activity; actives raise or lower the signal
Myc proto-oncogene protein (Homo sapiens), sequence (P01106 whole entry, looked up): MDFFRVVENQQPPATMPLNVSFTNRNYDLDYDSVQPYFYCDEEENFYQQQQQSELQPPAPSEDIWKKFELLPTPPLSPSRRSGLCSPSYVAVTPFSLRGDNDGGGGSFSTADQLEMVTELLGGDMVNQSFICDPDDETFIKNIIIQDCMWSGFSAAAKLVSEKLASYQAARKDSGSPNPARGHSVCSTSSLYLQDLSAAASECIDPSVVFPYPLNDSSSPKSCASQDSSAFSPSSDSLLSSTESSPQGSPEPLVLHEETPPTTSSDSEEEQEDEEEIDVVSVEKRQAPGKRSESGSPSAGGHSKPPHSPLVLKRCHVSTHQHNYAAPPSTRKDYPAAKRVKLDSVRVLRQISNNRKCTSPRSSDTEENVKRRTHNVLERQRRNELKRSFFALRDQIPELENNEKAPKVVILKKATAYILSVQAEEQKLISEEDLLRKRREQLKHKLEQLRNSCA
Outline: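 DMSO-normalised, bidirectionally fitted reporter mRNA signal. HepG2 cells transfected with cis reporter constructs, treated 24 h; transcripts detected by RT-PCR, 6-FAM primer extension and CE.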

[8] = ATG_NF_kB_CIS: Attagene CIS-FACTORIAL HepG2 Assay for human Nuclear Factor Kappa B (NF-kB) (AID 2282991); details: HepG2 Attagene cis-factorial NF-kB reporter mRNA; actives raise or lower the signal
Outline: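 HepG2, transient multi-reporter transfection, cis promoter elements (endogenous TFs). 24 h exposure. Total RNA → RT → PCR → 6-FAM label → HpaI → CE. Gain/loss vs DMSO.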

[9] = ATG_NRF2_ARE_CIS: Attagene CIS-FACTORIAL HepG2 Assay for human Nuclear Factor Erythroid 2 Related Factor 2 (NFR2) response to Antioxidant Response Elements (ARE) (AID 2282992); details: HepG2 Attagene ARE/NRF2 reporter, transcription factor activity; actives raise or lower the signal;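 on AC50: reporter mRNA level measured by RT-PCR and capillary electrophoresis fluorescence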
Outline: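 Readout: reporter mRNA quantified by RT-PCR plus FAM-labelled primer extension, HpaI digestion and capillary electrophoresis, 24 h after dosing transfected HepG2 cells. Gain or loss of signal is fitted bidirectionally against DMSO baseline.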

[10] = ATG_Oct_MLP_CIS: Attagene CIS-FACTORIAL HepG2 Assay for human Octamer-Binding Transcription Factor (Oct) (AID 2282993); details: HepG2 Attagene cis-factorial Oct reporter, mRNA; actives raise or lower the signal
Outline: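 HepG2 cells transiently transfected with cis-element-driven reporter transcription units (endogenous TF activity); 24 h compound exposure. Reporter mRNA quantified by RT-PCR, 6-FAM labelling, HpaI digestion and capillary electrophoresis; bidirectional fit versus DMSO baseline.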

[11] = biological target: Cellular tumor antigen p53 (Homo sapiens) (UniProt P04637); assay: ATG_p53_CIS: Attagene CIS-FACTORIAL HepG2 Assay for human p53 Transcription Factor (AID 2282994); details: HepG2 p53 cis-element reporter, Attagene mRNA; actives raise or lower the signal
Cellular tumor antigen p53 (Homo sapiens), sequence (P04637 whole entry, looked up): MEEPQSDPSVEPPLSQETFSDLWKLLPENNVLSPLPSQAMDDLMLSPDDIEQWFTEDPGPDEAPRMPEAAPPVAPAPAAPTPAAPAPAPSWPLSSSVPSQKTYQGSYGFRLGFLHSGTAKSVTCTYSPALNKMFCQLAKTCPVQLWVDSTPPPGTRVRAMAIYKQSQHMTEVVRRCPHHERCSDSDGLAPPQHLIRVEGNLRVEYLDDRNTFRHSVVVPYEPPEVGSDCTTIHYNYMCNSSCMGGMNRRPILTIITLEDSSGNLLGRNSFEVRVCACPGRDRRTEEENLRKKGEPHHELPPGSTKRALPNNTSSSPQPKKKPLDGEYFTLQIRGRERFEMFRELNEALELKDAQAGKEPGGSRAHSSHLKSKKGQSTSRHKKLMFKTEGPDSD
Outline: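 Read-out: reporter mRNA by RT-PCR plus capillary electrophoresis with fluorescence detection. Human HepG2 liver cells carried transfected multi-reporter cis-element constructs, dosed 24 h. Gain or loss of signal fitted bidirectionally against DMSO control.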

[12] = biological target: human Peroxisome Proliferator-activated Receptor alpha (PPARa), PPARA (gene 5465) (UniProt Q07869); assay: ATG_PPARa_TRANS: Attagene TRANS-FACTORIAL HepG2 Assay for human Peroxisome Proliferator-activated Receptor alpha (PPARa) (AID 2283001; active means hit-call score of the fitted dose curve at least 0.9, where 1 is the maximum;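 on AC50: potency for gain of reporter signal over DMSO so agonist or activator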)
human Peroxisome Proliferator-activated Receptor alpha (PPARa), PPARA (gene 5465), sequence (Q07869 whole entry, looked up): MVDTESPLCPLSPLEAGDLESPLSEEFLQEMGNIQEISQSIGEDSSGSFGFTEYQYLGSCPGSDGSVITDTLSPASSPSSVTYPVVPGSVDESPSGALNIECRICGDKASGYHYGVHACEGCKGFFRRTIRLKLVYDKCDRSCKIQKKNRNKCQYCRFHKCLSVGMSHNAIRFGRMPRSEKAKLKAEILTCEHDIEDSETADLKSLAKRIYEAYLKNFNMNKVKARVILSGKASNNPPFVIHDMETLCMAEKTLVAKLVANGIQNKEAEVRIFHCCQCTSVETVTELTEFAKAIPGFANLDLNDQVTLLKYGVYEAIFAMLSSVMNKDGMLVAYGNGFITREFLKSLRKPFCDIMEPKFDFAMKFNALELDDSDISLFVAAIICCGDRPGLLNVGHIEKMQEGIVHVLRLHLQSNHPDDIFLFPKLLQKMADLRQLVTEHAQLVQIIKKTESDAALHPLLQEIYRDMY
Outline: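 Cells (HepG2) are transfected with multiple reporter transcription units, exposed to chemical for 24 h, then total RNA is reverse-transcribed and amplified. Labelled products are quantified by capillary electrophoresis; induction is referenced to DMSO.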

[13] = biological target: Oxysterols receptor LXR-beta (Homo sapiens) (UniProt P55055); assay: ATG_LXRb_TRANS: Attagene TRANS-FACTORIAL HepG2 Assay for human Liver X Receptor beta (LXRb) (AID 2282981; active means hit-call score of the fitted dose curve at least 0.9, where 1 is the maximum); details: HepG2 Attagene TRANS GAL4-LXRb reporter, mRNA
Oxysterols receptor LXR-beta (Homo sapiens), sequence (P55055 whole entry, looked up, the tested form may be a part): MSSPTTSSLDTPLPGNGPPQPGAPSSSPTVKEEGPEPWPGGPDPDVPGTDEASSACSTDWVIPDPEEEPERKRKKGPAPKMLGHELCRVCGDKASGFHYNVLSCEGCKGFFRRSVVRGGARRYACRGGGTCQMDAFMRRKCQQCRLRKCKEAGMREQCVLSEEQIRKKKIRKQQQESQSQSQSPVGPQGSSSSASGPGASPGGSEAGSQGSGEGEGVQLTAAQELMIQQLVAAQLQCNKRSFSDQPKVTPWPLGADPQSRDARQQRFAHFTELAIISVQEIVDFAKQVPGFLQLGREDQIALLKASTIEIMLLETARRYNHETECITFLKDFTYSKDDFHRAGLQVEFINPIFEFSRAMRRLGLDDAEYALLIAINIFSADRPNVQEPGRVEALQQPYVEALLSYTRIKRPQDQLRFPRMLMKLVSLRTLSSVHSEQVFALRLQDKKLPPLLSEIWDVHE
Outline: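 Measures induction of a Gal4-driven reporter transcript in HepG2 cells expressing an exogenous LXRb-Gal4 fusion. Cells are exposed to compound for 24 h before RNA isolation and RT-PCR with capillary electrophoresis detection.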

[14] = biological target: Hepatocyte nuclear factor 4-alpha (Homo sapiens) (UniProt P41235); assay: ATG_HNF4a_TRANS: Attagene TRANS-FACTORIAL HepG2 Assay for human Hepatocyte Nuclear Factor 4 alpha (HNF4a) (AID 2282982; active means hit-call score of the fitted dose curve at least 0.9, where 1 is the maximum); details: HepG2 HNF4a transactivation reporter, mRNA readout
Hepatocyte nuclear factor 4-alpha (Homo sapiens), sequence (P41235 whole entry, looked up, the tested form may be a part): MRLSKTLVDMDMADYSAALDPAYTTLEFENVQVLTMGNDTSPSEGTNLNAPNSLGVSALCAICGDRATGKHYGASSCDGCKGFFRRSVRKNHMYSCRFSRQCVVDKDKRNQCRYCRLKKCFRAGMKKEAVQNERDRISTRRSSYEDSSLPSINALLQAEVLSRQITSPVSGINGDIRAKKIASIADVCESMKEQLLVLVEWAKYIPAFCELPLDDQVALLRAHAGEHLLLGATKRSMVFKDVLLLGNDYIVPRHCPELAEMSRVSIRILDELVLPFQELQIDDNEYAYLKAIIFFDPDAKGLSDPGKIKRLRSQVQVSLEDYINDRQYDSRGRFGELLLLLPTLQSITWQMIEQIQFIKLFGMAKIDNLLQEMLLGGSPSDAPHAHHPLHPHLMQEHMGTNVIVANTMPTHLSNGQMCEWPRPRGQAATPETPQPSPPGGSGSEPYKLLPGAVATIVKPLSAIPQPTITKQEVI
Outline: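 In this trans-factorial format, a chimeric HNF4a-GAL4 fusion drives a GAL4-UAS reporter in transfected HepG2 liver cells. After 24 h treatment, reporter mRNA induction is measured by RT-PCR with capillary electrophoresis, relative to DMSO.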

[15] = BSK_3C_TissueFactor: BioMAP Diversity Plus: 3C Assay for Tissue Factor Biomarker Activity (AID 2282997); details: BioMAP 3C HUVEC, tissue factor biomarker readout; actives raise or lower the signal
Outline: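 Tissue factor on primary human umbilical vein endothelium was read by ELISA 24 h after dosing, gain or loss relative to DMSO. Cytotoxicity ran alongside via SRB (0.1%, TCA-fixed, 560 nm).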

[16] = BSK_3C_uPAR: BioMAP Diversity Plus: 3C Assay for Urokinase-type plasminogen activator receptor (uPAR) Biomarker Activity (AID 2282998); details: BioMAP 3C HUVEC, uPAR biomarker ELISA; actives raise or lower the signal
Outline: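 Primary human umbilical vein endothelial cells, 3C system; surface uPAR measured by ELISA 24 h after dosing. Cytotoxicity via SRB total protein in parallel cultures; bidirectional fit against DMSO.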

[17] = BSK_3C_VCAM1: BioMAP Diversity Plus: 3C Assay for Vascular cell adhesion molecule 1 (VCAM1) Biomarker Activity (AID 2282999); details: BioMAP 3C HUVEC, VCAM1 ELISA, cytokine-stimulated; actives raise or lower the signal
Outline: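 Vascular primary endothelium (human umbilical vein) was exposed to chemicals and assayed 24 h later. VCAM-1 levels came from ELISA, with DMSO serving as baseline for bidirectional fitting.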

[18] = BSK_4H_Eotaxin3: BioMAP Diversity Plus: 4H Assay for Eotaxin 3 Biomarker Activity (AID 2283000); details: primary human endothelial cells (HUVEC); actives raise or lower the signal;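 further: CCL26 protein level quantified by ELISA in parallel with SRB cytotoxicity check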
Outline: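 Human umbilical vein endothelial cells (BSK_4H system) dosed with test chemical; Eotaxin-3 (CCL26) measured by ELISA 24 h after dosing. Bidirectional curve fitting relative to DMSO negative control as baseline.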

[19] = ATG_M_06_TRANS: Attagene TRANS-FACTORIAL HepG2 Assay for M06 Transcription Factor (Internal Marker) (AID 2282983; active means hit-call score of the fitted dose curve at least 0.9, where 1 is the maximum); details: HepG2 Attagene TRANS M06 internal marker reporter
Outline: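 Background-control reporter readout: after 24 h chemical exposure of transiently transfected HepG2 (GAL4-UAS reporter units), mRNA quantified by RT-PCR with fluorescent labeling and capillary electrophoresis. Gain-of-signal fitting against DMSO baseline.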

Measured: AC50

CCCCCCCCCCCCCC[n+]1ccccc1
inactive: [1] | [4] | [5] | [6] | [7] | [8] | [10] | [11]
active: [2] 47 µM | [3] 9.84 µM | [9] 0.172 µM | [12] 177 µM

Cc1ccccc1OCC(=O)O
active: [4] 164 µM
inactive: [1] | [2] | [3] | [5] | [6] | [7] | [9] | [10]

CCO[Si](C)(C)OCC
inactive: [13] | [14] | [2] | [3] | [4] | [5] | [6] | [8] | [10] | [11]

C=CC(=C)CC/C=C(\C)CCC=C(C)C
active: [9] 19 µM
not listed: [12] | [13] | [14] | [19]
inactive: all other assays above

CCN(CCC#N)c1ccccc1
inactive: [1] | [2] | [3] | [4] | [5] | [6] | [7] | [8] | [10]

O=C(O)C(F)(F)OC(F)(F)C(F)(F)OC(F)(F)C(F)(F)OC(F)(F)C(F)(F)C(F)(F)C(F)(F)F
active: [3] 13.4 µM and 16.6 µM | [6] 80.8 µM | [8] 27.5 µM | [9] 4.04 µM | [10] 34 µM and 29.7 µM | [11] 27.4 µM | [15] 22.3 µM and 27.7 µM | [16] 21.3 µM and 23 µM | [17] 52.2 µM and 50.4 µM | [12] 24 µM
inactive: [1] | [2] | [4] | [5] | [6] | [8] | [9] | [11] | [12]

CCC(=O)C=Cc1ccc(OC)cc1
active: [4] 137 µM | [8] 100 µM | [9] 27.1 µM
inactive: [13] | [14] | [3] | [5] | [6] | [7] | [10] | [11]

CCN(CC)CC
not listed: [8] | [13] | [14] | [15] | [16] | [17] | [18] | [19]
inactive: all other assays above

CC[N+](CC)(CC)Cc1ccccc1
not listed: [3] | [7] | [12] | [13] | [14] | [18]
inactive: all other assays above

COc1cccc(O)c1
not listed: [12] | [13] | [14] | [18] | [19]
inactive: all other assays above

COC1=CC(=O)C[C@@H](C)[C@]12Oc1c(Cl)c(OC)cc(OC)c1C2=O
active: [8] 25.6 µM
not listed: [11] | [12] | [13] | [14] | [19]
inactive: all other assays above

CN(C)c1ccc(C(=C2C=CC(=[N+](C)C)C=C2)c2ccccc2)cc1
active: [3] 543 nM and 1.4 µM | [6] 5.55 µM | [8] 933 nM and 1.85 µM | [9] 474 nM and 475 nM | [10] 2.27 µM | [11] 1.61 µM and 2.64 µM | [15] 15.2 nM | [16] 14.1 nM | [17] 27.3 nM
inactive: [13] | [14] | [19] | [2] | [4] | [5] | [6] | [7] | [10]

FC1(F)C=CC(F)(F)C1(F)F
inactive: [1] | [3] | [4] | [5] | [6] | [7] | [8] | [9] | [10] | [11]
